# Experimental data: PubChem BioAssay (NCI)
# Compounds without any hit were thinned out: in the full panel of roughly 83,000, 20% have a hit.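 Cells were grown in 96-well plates and exposed to the test compound at a single concentration for 48 hours; results are reported as percent growth, with values below 10 considered active.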 Values without a mark were called inactive. Activity calls are given as the source filed them.
# Key:
# Test in all cases: NCI-60 one-dose screen, 48 h (100 = growth as untreated, 0 = no growth, -100 = all killed)
# [1] = tested on: SK-MEL-2 melanoma; conditions: 10 µM unless noted
# [2] = tested on: EKVX NSCLC; conditions: 10 µM unless noted
# [3] = tested on: SN12C renal; conditions: 10 µM unless noted
# [4] = tested on: UO-31 renal; conditions: 10 µM unless noted
# [5] = tested on: TK-10 renal; conditions: 10 µM unless noted
# [6] = tested on: ACHN renal; conditions: 10 µM unless noted
# [7] = tested on: CAKI-1 renal; conditions: 10 µM
# [8] = tested on: A498 renal; conditions: 10 µM unless noted
# [9] = tested on: CCRF-CEM leukemia; conditions: 10 µM unless noted
# [10] = tested on: MOLT-4 leukemia; conditions: 10 µM unless noted
# [11] = tested on: SR leukemia; conditions: 10 µM unless noted
# [12] = tested on: RPMI-8226 leukemia; conditions: 10 µM unless noted
# [13] = tested on: OVCAR-8 ovarian; conditions: 10 µM unless noted
# [14] = tested on: OVCAR-5 ovarian; conditions: 10 µM unless noted
# [15] = tested on: OVCAR-4 ovarian; conditions: 10 µM unless noted
# [16] = tested on: IGROV1 ovarian; conditions: 10 µM unless noted
# [17] = tested on: OVCAR-3 ovarian; conditions: 10 µM unless noted
# [18] = tested on: HS 578T breast; conditions: 10 µM unless noted
# [19] = tested on: NCI/ADR-RES ovarian; conditions: 10 µM unless noted
# [20] = tested on: SK-OV-3 ovarian; conditions: 10 µM unless noted
Structure (SMILES),growth [1],growth [2],growth [3],growth [4],growth [5],growth [6],growth [7],growth [8],growth [9],growth [10],growth [11],growth [12],growth [13],growth [14],growth [15],growth [16],growth [17],growth [18],growth [19],growth [20]
O=C1[C@@H]2Cc3c([nH]c4ccccc34)[C@H](c3c(Cl)cccc3Cl)N2C(=O)CN1C1CCN(Cc2ccccc2)CC1,85.7%,53.6%,15.5%,14%,89.2%,43.5%,74.3%,66.3%,3.54% (active),12.8%,1.57% (active),7.38% (active),47.7%,63%,-0.678% (active),24.6%,81.4%,28.5%,18.5%,
C#C[C@]1(O)CC[C@H]2[C@@H]3CC=C4c5sc(Nc6cc(Cl)ccn6)nc5CC[C@]4(C)[C@H]3CC[C@@]21C,-4.31% (active),-1.83% (active),53.6%,-51.3% (active),35.4%,32.5%,-19.9% (active),-42.4% (active),9.26% (active),4.35% (active),4.56% (active),-22.9% (active),48.7%,47.5%,68.1%,40.1%,,-3.53% (active),34.7%,-1.88% (active)
Oc1ccc(CSc2nnc(-c3ccccc3)n2-c2ccccc2)c2cccnc12,30.8%,18.5%,19.5%,-19.8% (active),27.3%,6.88% (active),10.5%,12.7%,9.93% (active),15.6%,33.6%,10.9%,16.8%,43.7%,15.8%,,6.38% (active),9.17% (active),,9.62% (active)
C#C[C@]1(O)CC[C@H]2[C@@H]3CC=C4c5sc(Nc6nc(C)cc(OC)n6)nc5CC[C@]4(C)[C@H]3CC[C@@]21C,58.2%,41.8%,73%,-1.87% (active),121%,49.2%,19.2%,18.7%,12.7%,7.93% (active),12.4%,-0.189% (active),73.3%,78.8%,88.4%,66%,,-6.82% (active),62.7%,
O=C(CSc1nnc(-c2ccc(Cl)cc2)n1-c1ccccc1)Nc1ccc(F)cc1,111%,90.6%,62.6%,97.5%,88.7%,24.7%,70.9%,69.8%,91.8%,103%,76.4%,89.5%,74%,97.4%,98.3%,95.1%,,61.4%,77.9%,83.8%
O=C1c2c(c3c4cc(Br)ccc4[nH]c3c3ccc4ccccc4c23)C(=O)N1CCN1CCNCC1,113%,85.9%,84.8%,58.7%,148%,69.6%,66.1%,97.1%,3.91% (active),4.47% (active),-14.3% (active),-9.87% (active),57.3%,113%,103%,68.5%,,115%,69.5%,93.6%
O=C(c1cccc(F)c1)n1ccc2cc(NC(=S)Nc3cccnc3)ccc21,102%,105%,95.9%,83.3%,94.8%,103%,97%,92.4%,83.1%,84.9%,81.6%,99.3%,102%,101%,103%,,107%,94.4%,105%,105%
O=[N+]([O-])c1ccc(-c2nnc(SCc3ccc(O)c4ncccc34)n2-c2ccccc2)cc1,13.8%,40.5%,9.69% (active),7.34% (active),79.3%,29.3%,30.1%,70.8%,21%,43.2%,40.6%,17.8%,17.9%,73.9%,50.6%,,,5.1% (active),69%,30.6%
CC(C)SC1=NC(=C(C(=N1)NC2=ClC=CC=C2)C#N)C3=CC=CC=C3,125%,84%,36.7%,24.7%,112%,23.4%,64.5%,71.6%,63.4%,83.3%,69.3%,88.2%,46.8%,80.3%,-4.9% (active),-5.3% (active),,65.4%,52.7%,88.5%
O=C(/C=C/c1cn(-c2ccccc2)nc1-c1ccc(Cl)cc1)c1cc2ccccc2oc1=O,88%,79.8%,31%,39.8%,113%,59.9%,29.2%,111%,50.7%,55.3%,45.2%,70.8%,52.8%,98%,57.2%,,82.8%,66.5%,71.9%,92.7%
CCCC(=O)NC(c1cccnc1)c1ccc2c(C)ccnc2c1O (configuration not stated),42.5%,15.1%,29.1%,11.8%,33.3%,13.8%,19.2%,37.8%,4.51% (active),13.9%,41.2%,32.1%,21.1%,32.3%,11.2%,19.2%,13.1%,67.6%,,
Cn1ccnc1C(=O)/C=C/c1ccc(C(=O)Nc2ccc(NC(=O)CCNC(=O)c3csc(Br)n3)cc2)cc1,109%,69.9%,40.2%,46.6%,89.7%,61.8%,29.3%,100%,12.9%,70.3%,12.5%,14.5%,63.9%,78.8%,64.1%,,15.5%,95.5%,60.9%,100%
Oc1ccc(CSc2nnc(-c3ccncc3)o2)c2cccnc12,8.88% (active),47.6%,7.4% (active),12.4%,34.6%,40.5%,7.09% (active),9.33% (active),26%,25.7%,50.4%,5.35% (active),15.8%,35.7%,19.7%,22.4%,19.8%,5.36% (active),58.4%,
COc1ccc(OC)c(NC2=C(Cl)C(=O)C(C)=C(C)C2=O)c1,95.7%,77.4%,92.8%,92.4%,172%,100%,94%,91.6%,12.9%,36%,96.5%,65.9%,95.6%,109%,55.5%,89.6%,,92.8%,96.8%,
CCOC(=O)c1nn(-c2ccc(C)cc2)c(=O)c2c(N)c(C#N)c(-c3ccc(OC)cc3)cc12,95.1%,84.7%,85.6%,80.5%,125%,93.6%,92%,118%,103%,114%,127%,98.6%,101%,94.3%,101%,80.2%,,90.1%,106%,
O=C(COc1ccc(/C=C2\SC(=O)NC2=O)cc1)Nc1ccc(C(=O)/C=C/c2cc3ccccc3nc2Cl)cc1,91%,73.1%,87.5%,57.6%,89.8%,85.1%,59.2%,80.7%,35.4%,42.8%,31.3%,-25.8% (active),76.4%,110%,42.2%,,85.5%,78.8%,92.6%,108%
Oc1ccccc1-c1nnc(SCc2ccc(O)c3ncccc23)o1,34.1%,53.1%,18.5%,14.7%,43.9%,25.4%,25.3%,81.7%,28.1%,36.3%,43.3%,13.5%,26.4%,68.4%,35.9%,53%,29.7%,6.2% (active),49%,
